# Laboratory results as given in the supplement of paper PMC6555819.
# Key:
# Test in all cases: PBM binding z-score (relative to random genomic background probes); higher = stronger binding; sequences stand for … in GC…GCGATTGACAGCGTAGAATGAAGG
# [1] = test system: PPARg:RXRa DBDmut IVT, anti-RXR (DBD mutation: RXRa K156A/R161A, NR concentration 270 nM, RXRa partner concentration 90 nM)
# Summary of the method: (§1)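 Probes were double-stranded and carried 34-nt variable regions with direct-repeat seeds, single-nucleotide variants, half-site ablations and random human genomic background sequences, printed on custom Agilent 4×180K protein-binding microarrays. Arrays were incubated 1 h with ligand-free nuclear receptor dimers in PBS pH 7.4, 2% milk, 0.02% Triton X-100, 1 mM DTT, 0.2 mg/mL BSA and 0.4 mg/ml salmon testes DNA. Antibodies against each partner (one per run) detected binding, and scanned fluorescence was regression-normalized. Binding z-scores use the random background probes as reference.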
# [2] = test system: PPARg:RXRa IVT, anti-PPARg (NR concentration 270 nM, RXRa partner concentration 90 nM)
# Summary of the method: as §1
# [3] = test system: PPARg DBDmut:RXRa IVT, anti-PPARg (DBD mutation: PPARg1 K132A/R137A, NR concentration 270 nM, RXRa partner concentration 90 nM)
# Summary of the method: as §1
# [4] = test system: PPARg DBDmut IVT, anti-PPARg (DBD mutation: PPARg1 K132A/R137A, NR concentration 270 nM)
# Summary of the method: as §1
# [5] = test system: PPARg homodimer (NR concentration 180 nM)
# Summary of the method: as §1
# [6] = test system: PXR:RXRa (NR concentration 270 nM, RXRa partner concentration 90 nM)
# Summary of the method: as §1
# [7] = test system: PXR homodimer (NR concentration 270 nM)
# Summary of the method: as §1
# [8] = test system: RARa:RXR (NR concentration 270 nM, RXRa partner concentration 90 nM)
# Summary of the method: as §1
# [9] = test system: RARa homodimer (NR concentration 270 nM)
# Summary of the method: as §1
# [10] = test system: RARb:RXRa (NR concentration 270 nM, RXRa partner concentration 90 nM)
# Summary of the method: as §1
Sequence,PBM binding z-score [1],PBM binding z-score [2],PBM binding z-score [3],PBM binding z-score [4],PBM binding z-score [5],PBM binding z-score [6],PBM binding z-score [7],PBM binding z-score [8],PBM binding z-score [9],PBM binding z-score [10]
CAAACTAGGTCAAAGGACAAAGTCGAGCCAACCA,8.09,8.38,2.59,0.234,1.32,1.72,0.313,3.01,0.239,4.03
CCTACTGGTCCAAAGGTCATTGATTCCAATGCTC,1.53,4.41,0.302,0.567,3.79,5.35,2.05,5.46,1.48,4.42
GCTGCTAAGTCAACTGATGGTCAGCTAAAGCTCG,-0.284,-0.667,-2.15,-1.17,-0.917,-0.575,-1.21,-0.177,-1.24,0.174
TTACCAAGGTGAGAGGTCGTTGATGCACGCCTTG,1.49,4.04,0.616,0.0764,1.63,2.47,0.681,3.06,-0.505,2.33
GCAGACAGGTGAAACGCAGGAAACTCAGGGTGGC,0.874,0.378,-0.857,-0.37,-0.537,-0.387,-0.338,-0.0101,-0.25,0.527
CGATCGAGGGCATGAGTTGATAGCAAATGCCGAT,2.46,1.93,-0.505,-0.163,0.296,0.228,-0.306,0.106,-0.984,1.94
ATATGTAGGTAATCGGGTCATTCAGTTTGCGCAT,7.17,7.38,2.95,2.04,1.76,2.84,6.06,2.79,1.35,1.6
CGTCCAAGGGCAAAGGTCAGTGAAGAGATGACGG,1.01,4.07,-0.495,-0.877,1.99,4.76,0.541,6.49,0.911,4.78
CGTCCAAGGTCAGCAGGTCAGTGTAAGCGACGTG,2.97,3.67,-0.32,-0.582,2.97,3.74,0.447,5.09,1.36,5.35
CCTTTCGGGTCACTCCAGGTTATAGCATCGGAGT,2.65,3.53,0.307,-0.494,2,4.94,0.803,3.73,0.474,4.01
CCTAGCAGGCCAGGGTCACTCCAGCATTTCGCTT,0.422,1.18,-1.53,-1.63,1.15,2.12,-0.229,2.93,0.279,2.47
ATCGAAAGGTCGAGGTGAGTAGAGAGAAAGGGAA,0.416,2.34,1.55,0.427,1.76,2.19,0.327,3.31,1.21,4.11
ATCTCTAGGTAACAAGTTCAGGGAAAGAGAGGAC,3.5,3.06,1.15,2.01,1.61,1.74,1.82,1.32,1.58,1.69
TCATATAGGTAAATGCTAGGTGAAAGTCCGATCT,3.92,2.74,1.21,1.03,0.763,0.713,0.387,1.07,1.52,0.642
AGAATGAGGTTATACGGAGATCAGGGAAGAAAGT,2.35,2.05,1.14,0.774,0.836,1.25,0.96,1.74,0.352,1.5
TCTTGTAGATCAAAGGCTAAGAAAGCCGAAGCCT,1.65,1.23,0.137,0.157,-0.136,-0.183,-0.625,0.0326,-0.389,0.153
CGAACCAGGTCAAGGACAGTGAATCTCCGCACGC,4.75,5.44,0.626,1.5,2.06,2.01,0.853,3,0.303,4.04
TAGCCTAGGTCAGATCGGGCCCGTATACGCTATA,0.295,1.06,-0.496,-0.614,-0.129,0.189,-0.808,1.16,-0.649,3.02
GCAGACAGGTGAAAGGCAGGTAACTCAGGGTGGC,0.331,0.821,-0.179,-1.25,0.447,-0.081,-0.0558,0.332,0.233,0.812
CCACACAGGTGAGAAGGTAACTCAGCCTCGATTA,1.42,0.872,-0.137,-0.56,1.35,0.0866,0.0622,0.524,0.47,0.709
TTACCAAGGTGAGCTGAGGTTGTTGATCCAACTC,1.22,1.51,-0.399,-0.245,-0.248,2.03,-0.915,0.168,-0.951,0.78
CATACTGGGCCAAGGTCATTGATCAGTCAAAGCA,3.65,4.49,0.346,-0.286,2.02,3.78,2.15,4.01,0.356,3.35
GATACAGGGTCAAGGCCAGATTACGCGTATTGAT,2.74,4.03,2.24,1.3,3.72,4.43,0.645,5.48,1.59,4.65
AGAATGAGGTTCCCAAAGATCAGGGAAACGCTTG,0.186,0.311,1.11,0.173,0.224,-0.152,-0.346,0.182,-0.181,-0.0949
CATACAGGGTCAGCTAGGCTAGAGTAGGGACGGC,1.19,2.32,0.769,0.0787,1.21,1.85,-0.333,2.72,0.409,3.96
